# Source: article PMC7862700, “An all-to-all approach to the identification of sequence-specific readers for epigenetic DNA modifications on cytosine”
# Columns and labels:
# Assay in all cases: DAPPL (digital affinity profiling via proximity ligation, sequencing); 10 mM Tris-HCl pH 7.5, 50 mM NaCl, 1 mM DTT, 4% glycerol, room temperature, 30 min; GST-TFs on glutathione beads, 16-mer random dsDNA library, 0.1% formaldehyde crosslink after washing; high values mean tight binding
# Details in all cases: protein: recombinant; tags: N-terminal GST; dsDNA, one strand shown
# SPIC = target: T1, SPIC (Homo sapiens, UniProt Q8N5J4 1-248)
# T1 sequence: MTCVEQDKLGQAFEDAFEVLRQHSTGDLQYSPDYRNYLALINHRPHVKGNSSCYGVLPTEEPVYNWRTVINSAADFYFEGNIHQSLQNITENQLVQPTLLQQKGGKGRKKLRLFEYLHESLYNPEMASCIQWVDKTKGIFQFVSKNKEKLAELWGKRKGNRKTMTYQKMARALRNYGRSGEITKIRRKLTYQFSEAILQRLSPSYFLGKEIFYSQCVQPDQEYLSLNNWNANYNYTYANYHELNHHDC
# In short: (§1)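 Sequencing on an Illumina NextSeq500 followed washing, crosslinking with 0.1% formaldehyde, proximity ligation (BsaI/T4 ligase, 1 h, 37 °C) and PCR amplification of pools that had been incubated for 30 min at room temperature with 200 nmole of a random double-stranded 16-mer DNA library in Tris/NaCl/DTT/glycerol buffer. Each pool held DNA-barcoded human transcription factors, expressed in yeast as GST fusions and captured on glutathione beads, plus a tag-only sample. Binding signal is a hexamer's read frequency for a factor divided by its frequency in the tag-only sample.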
# ELF4 = ELF4 (Homo sapiens, UniProt Q99607 1-663)
# In short: as §1
# ELK4 = target: T2, ELK4 (Homo sapiens, UniProt P28324-2 1-405)
# T2 sequence: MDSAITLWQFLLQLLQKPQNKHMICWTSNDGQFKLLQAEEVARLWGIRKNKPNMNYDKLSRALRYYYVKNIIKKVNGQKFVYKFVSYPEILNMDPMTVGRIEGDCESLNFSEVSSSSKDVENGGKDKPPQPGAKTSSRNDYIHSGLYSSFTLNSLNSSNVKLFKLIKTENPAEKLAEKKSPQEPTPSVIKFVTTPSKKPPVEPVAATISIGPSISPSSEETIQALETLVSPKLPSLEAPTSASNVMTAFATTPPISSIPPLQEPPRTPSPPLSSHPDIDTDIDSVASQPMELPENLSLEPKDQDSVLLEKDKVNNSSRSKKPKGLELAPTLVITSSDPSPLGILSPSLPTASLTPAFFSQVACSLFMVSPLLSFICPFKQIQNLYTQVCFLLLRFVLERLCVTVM
# In short: as §1
# ETV2 = target: T3, ETV2 (Homo sapiens, UniProt O00321 1-342)
# T3 sequence: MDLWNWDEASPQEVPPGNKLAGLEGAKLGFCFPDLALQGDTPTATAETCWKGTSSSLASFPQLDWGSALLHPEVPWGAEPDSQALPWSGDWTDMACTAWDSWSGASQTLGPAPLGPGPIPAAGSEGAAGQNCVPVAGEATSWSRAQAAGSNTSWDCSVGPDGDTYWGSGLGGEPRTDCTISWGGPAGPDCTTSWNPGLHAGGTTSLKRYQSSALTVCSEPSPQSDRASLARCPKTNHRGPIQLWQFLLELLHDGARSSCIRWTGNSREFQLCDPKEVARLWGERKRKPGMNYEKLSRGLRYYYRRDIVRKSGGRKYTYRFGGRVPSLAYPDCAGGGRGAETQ
# In short: as §1
# ELF3 = target: T4, ELF3 (Homo sapiens, UniProt P78545 1-371)
# T4 sequence: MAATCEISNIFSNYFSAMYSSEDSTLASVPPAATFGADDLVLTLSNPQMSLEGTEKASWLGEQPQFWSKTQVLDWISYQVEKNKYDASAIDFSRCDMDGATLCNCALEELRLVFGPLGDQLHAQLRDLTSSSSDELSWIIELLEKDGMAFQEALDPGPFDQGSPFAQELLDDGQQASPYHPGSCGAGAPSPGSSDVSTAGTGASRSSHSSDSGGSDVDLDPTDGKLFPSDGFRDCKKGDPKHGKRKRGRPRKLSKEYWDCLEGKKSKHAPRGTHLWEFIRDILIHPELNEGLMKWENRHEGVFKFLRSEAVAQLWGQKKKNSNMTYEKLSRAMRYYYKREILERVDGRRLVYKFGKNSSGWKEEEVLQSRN
# In short: as §1
# ERF = target: T5, ERF (Homo sapiens, UniProt P50548 1-548)
# T5 sequence: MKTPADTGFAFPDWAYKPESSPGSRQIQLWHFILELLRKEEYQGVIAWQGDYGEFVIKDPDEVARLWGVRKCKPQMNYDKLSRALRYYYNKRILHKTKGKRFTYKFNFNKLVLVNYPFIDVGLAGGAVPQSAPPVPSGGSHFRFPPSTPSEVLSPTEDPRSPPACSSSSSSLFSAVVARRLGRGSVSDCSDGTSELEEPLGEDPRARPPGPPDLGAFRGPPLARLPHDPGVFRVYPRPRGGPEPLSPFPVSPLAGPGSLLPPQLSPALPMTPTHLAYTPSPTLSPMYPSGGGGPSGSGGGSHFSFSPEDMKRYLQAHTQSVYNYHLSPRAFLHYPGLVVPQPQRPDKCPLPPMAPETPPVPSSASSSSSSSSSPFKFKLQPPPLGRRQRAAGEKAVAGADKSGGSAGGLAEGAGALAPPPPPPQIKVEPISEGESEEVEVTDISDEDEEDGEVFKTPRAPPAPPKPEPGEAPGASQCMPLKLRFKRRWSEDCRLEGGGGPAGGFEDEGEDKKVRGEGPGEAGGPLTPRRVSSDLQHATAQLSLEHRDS
# In short: as §1
# ETV3L = target: T6, ETV3L (Homo sapiens, UniProt Q6ZN32 1-361)
# T6 sequence: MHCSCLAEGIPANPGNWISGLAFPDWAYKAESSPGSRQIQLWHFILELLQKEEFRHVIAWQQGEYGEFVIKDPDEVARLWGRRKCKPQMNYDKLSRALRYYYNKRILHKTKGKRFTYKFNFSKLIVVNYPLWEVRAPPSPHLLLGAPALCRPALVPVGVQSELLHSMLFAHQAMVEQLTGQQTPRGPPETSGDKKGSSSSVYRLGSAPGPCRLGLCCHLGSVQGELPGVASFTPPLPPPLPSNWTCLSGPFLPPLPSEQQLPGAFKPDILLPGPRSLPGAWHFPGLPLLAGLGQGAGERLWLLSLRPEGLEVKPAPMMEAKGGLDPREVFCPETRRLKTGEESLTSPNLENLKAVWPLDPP
# In short: as §1
# ETS2 = target: T7, ETS2 (Homo sapiens, UniProt P15036 1-469)
# T7 sequence: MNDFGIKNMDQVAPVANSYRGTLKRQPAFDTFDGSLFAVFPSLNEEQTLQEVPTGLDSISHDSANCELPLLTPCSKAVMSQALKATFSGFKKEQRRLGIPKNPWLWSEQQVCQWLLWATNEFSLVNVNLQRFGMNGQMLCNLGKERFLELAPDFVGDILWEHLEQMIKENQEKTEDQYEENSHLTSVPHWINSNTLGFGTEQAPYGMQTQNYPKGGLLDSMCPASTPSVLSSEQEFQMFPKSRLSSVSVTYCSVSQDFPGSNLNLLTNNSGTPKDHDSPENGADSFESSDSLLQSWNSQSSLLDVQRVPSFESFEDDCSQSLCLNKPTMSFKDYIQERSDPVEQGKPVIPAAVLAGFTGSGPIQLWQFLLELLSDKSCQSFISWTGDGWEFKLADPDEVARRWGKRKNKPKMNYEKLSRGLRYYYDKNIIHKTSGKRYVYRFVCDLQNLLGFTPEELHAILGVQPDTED
# In short: as §1
# ETV7 = target: T8, ETV7 (Homo sapiens, UniProt Q9Y603 1-341)
# T8 sequence: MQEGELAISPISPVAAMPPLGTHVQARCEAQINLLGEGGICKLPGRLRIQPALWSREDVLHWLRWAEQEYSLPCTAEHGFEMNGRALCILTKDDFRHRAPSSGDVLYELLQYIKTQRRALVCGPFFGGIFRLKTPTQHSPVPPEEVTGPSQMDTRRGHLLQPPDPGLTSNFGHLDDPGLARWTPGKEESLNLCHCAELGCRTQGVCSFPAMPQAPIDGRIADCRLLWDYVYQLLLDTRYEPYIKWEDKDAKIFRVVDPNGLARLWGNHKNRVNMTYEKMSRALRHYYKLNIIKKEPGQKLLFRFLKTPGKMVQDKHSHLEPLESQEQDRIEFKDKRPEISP
# In short: as §1
# ETV6 = ETV6 (Homo sapiens, UniProt P41212 1-452)
# In short: as §1
# Sequence of ETV6 (P41212 whole entry): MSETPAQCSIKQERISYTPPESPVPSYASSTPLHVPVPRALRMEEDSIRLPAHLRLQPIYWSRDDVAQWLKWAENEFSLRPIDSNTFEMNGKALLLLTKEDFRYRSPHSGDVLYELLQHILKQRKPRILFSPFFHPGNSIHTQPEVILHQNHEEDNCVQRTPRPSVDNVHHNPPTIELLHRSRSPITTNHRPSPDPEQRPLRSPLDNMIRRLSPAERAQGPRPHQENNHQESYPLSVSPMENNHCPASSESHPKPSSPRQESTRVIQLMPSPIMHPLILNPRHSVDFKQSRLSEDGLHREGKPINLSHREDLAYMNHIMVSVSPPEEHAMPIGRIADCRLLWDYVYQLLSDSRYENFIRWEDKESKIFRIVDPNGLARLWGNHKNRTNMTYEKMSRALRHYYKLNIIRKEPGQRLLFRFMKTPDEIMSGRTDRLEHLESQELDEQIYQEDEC
# Sequence of ELF4 (Q99607 whole entry): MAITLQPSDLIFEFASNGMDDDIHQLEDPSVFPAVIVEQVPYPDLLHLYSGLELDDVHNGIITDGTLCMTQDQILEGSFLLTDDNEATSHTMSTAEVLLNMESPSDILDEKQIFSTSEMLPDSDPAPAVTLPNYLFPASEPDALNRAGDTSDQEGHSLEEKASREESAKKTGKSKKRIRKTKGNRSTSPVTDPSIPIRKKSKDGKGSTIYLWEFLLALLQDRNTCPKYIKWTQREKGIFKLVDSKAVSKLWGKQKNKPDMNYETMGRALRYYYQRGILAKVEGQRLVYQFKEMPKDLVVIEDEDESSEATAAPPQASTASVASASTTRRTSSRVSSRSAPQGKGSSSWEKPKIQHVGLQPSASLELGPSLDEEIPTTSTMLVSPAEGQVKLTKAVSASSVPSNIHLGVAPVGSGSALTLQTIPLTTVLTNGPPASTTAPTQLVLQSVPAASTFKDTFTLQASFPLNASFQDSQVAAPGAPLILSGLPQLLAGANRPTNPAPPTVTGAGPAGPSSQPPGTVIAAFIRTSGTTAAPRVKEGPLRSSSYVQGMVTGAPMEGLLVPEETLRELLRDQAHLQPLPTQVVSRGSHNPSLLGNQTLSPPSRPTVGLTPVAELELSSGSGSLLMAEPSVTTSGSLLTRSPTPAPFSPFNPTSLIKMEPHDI
sequence,measurement,setting,value
CATTGC,binding signal,SPIC,"1.16 fold enrichment (6-mer frequency, TF over GST control)"
same,binding signal,ELF4,"1.11 fold enrichment (6-mer frequency, TF over GST control)"
same,binding signal,ELK4,"1.04 fold enrichment (6-mer frequency, TF over GST control)"
same,binding signal,ETV2,"1.3 fold enrichment (6-mer frequency, TF over GST control)"
same,binding signal,ELF3,"1.04 fold enrichment (6-mer frequency, TF over GST control)"
same,binding signal,ERF,"1.11 fold enrichment (6-mer frequency, TF over GST control)"
same,binding signal,ETV3L,"1.08 fold enrichment (6-mer frequency, TF over GST control)"
same,binding signal,ETS2,"1.17 fold enrichment (6-mer frequency, TF over GST control)"
same,binding signal,ETV7,"1.14 fold enrichment (6-mer frequency, TF over GST control)"
same,binding signal,ETV6,"1.09 fold enrichment (6-mer frequency, TF over GST control)"
